Assay [1] can be described thus: hit retest on RPL19A-GFP reporter strain – cell-based, S. cerevisiae, flow cytometry, cherry picks, mother/daughter gates, confirmation (AID 2270;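 active means GFP response below 50% of the DMSO control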). As to conditions: 3 h, at 10 µM, stronger effect = lower value, 100 = same GFP as DMSO wells. On the technique in general: In flow cytometry, cells or beads pass a laser one at a time.
Assay [2] in a line: yeast TOR pathway reporter LAP4-GFP change – cell-based, cherry picks, flow cytometry, mother/daughter gates, confirmation (AID 2271;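 active means GFP response above 150% of the DMSO control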;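 further: ratio of sample to DMSO plate mean so 100% equals DMSO level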). The following applies: S. cerevisiae LAP4-GFP strain, 3 h, at 10 µM, stronger effect = higher value, 100 means same as DMSO control.
A short description of assay [3]: TOR pathway reporter MEP2-GFP, retest of hits – S. cerevisiae, flow cytometry GFP, cherry picks, confirmation (AID 2272;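 active means GFP response above 150% of the DMSO control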;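 further: ratio of well signal to plate DMSO mean so 100% equals DMSO level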). As to conditions: S. cerevisiae MEP2-GFP strain, 3 h, at 10 µM, stronger effect = higher value.
Assay [4] is described as follows: yeast AGP1-GFP fluorescence change, single-dose – cell-based, flow cytometry, S. cerevisiae, cherry picks, confirmation (AID 2273).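 Further: median GFP channel fluorescence over the whole cell population gate.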 As to conditions: S. cerevisiae AGP1-GFP strain, 3 h, at 10 µM.
Assay [5] can be described thus: TOR pathway CIT2 reporter hit retest – S. cerevisiae, GFP fusion, cherry picks, mother/daughter gates, confirmation (AID 2274). As to conditions: S. cerevisiae CIT2-GFP strain, flow cytometry, 3 h, at 10 µM, stronger effect = higher value.
Assay [6] in a line: green-channel fluorescence artefact in S. cerevisiae – s288c strain, artefact control for yeast TOR pathway GFP screen, dose response (AID 2757;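 active means fluorescence span over the dose series, or activity score, above about 33, limit read from the data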;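 further: thousands of bead-calibrated equivalent soluble fluorophore molecules from median cell fluorescence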). The following applies: 520 nm autofluorescence, flow cytometry, 3 h, at 33 µM, stronger effect = higher value, zero means same as solvent-only cells.
Assay [7] can be described thus: reduced mouse 2C T cell binding to pMHC/ICAM-1 vesicles – MLPCN validation set, flow cytometry, LFA-1/ICAM-1 modulator project, pilot screen (AID 2523;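 active means response below a set limit, under 55% cells CD8-positive and vesicle-bound, and CD8 cells' 90th-percentile brightness under 279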;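 on vesicle binding response: mean PE anti-B7-1 fluorescence of CD8+ cells relative to row control; 100% = QL9-loaded vesicles with DMSO vehicle in the same plate row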). The following applies: 2C mouse CD8+ T cells, at 7 µM, stronger effect = lower value; double positive events: measured here: CD8+/vesicle+ event percentage.
Assay [8] concerns the target Integrin beta-1 (Homo sapiens) + Integrin alpha-4 (Homo sapiens) (UniProt P13612+P05556). In words: alpha4beta1 integrin LIBS antibody binding reduction – U937 cells, HUTS-21 mAb, flow cytometry, validation set, VLA-4 allosteric modulator project, pilot screen (AID 2674;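 active means inhibition above 50%, about 3 SD of the validation set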;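 further: antibody binding induced by the VLA-4 ligand LDV present at three times its Kd; 0% = LDV ligand with antibody and no compound and 100% = antibody without LDV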). The following applies: HUTS-21 LIBS mAb binding, at 6.7 µM, stronger effect = higher value, binding induced by LDV ligand.

A short description of assay [9]: calorie-restriction mimetic ROS inhibitors, yeast – validation compound set, pilot screen (AID 2706;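 active means superoxide response below 65% of plate, a cut near 3 SD across the whole screen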;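 further: yeast exposed to compound for one week at 30 degrees C before staining; 100% = mean of all compound wells on the same plate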). As to conditions: S. cerevisiae aging, superoxide DHE fluorescence; at 10 µM, stronger effect = lower value.
Assay [10] concerns the target Beta-adrenergic receptor kinase 1 (Homo sapiens) (UniProt P25098). The assay is described as follows: GRK2 binders displacing RNA aptamer, biochemical, validation, human GRK2, bead flow cytometry (AID 488806;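 active means aptamer binding inhibition above 30%, about 3 SD of noise from non-fluorescent compounds; inactive means inhibition at or below 30%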). The following applies: bead-bound GRK2, FAM-aptamer displacement, at 10 µM, stronger effect = higher value.
The target of assay [11] is AP-2 complex subunit beta (Homo sapiens) (UniProt P63010). In words: beta-arrestin/AP2 interaction blockers – biochemical, validation set, GST-AP2 beads, flow cytometry, pilot screen (AID 504541;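 active means inhibition above 54%, about 3 SD of non-fluorescent compounds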;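 further: AP2 carries R879A mutation and is captured from E. coli lysate; bead-bound FITC arrestin peptide fluorescence measuring arrestin peptide binding to AP2; 0% = DMSO wells and 100% = excess unlabeled arrestin peptide control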). The following applies: FITC arrestin peptide, at 10 µM, stronger effect = higher value, AP2 beta2 appendage fragment, R879A mutant.
Assay [12] is described as follows: cytosolic pH regulators acting via V-ATPase – S. cerevisiae, pHLuorin, HTS validation (AID 504600; in the data active means response above about 15%;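 further: plate controls were DMSO for no effect and reference compound for full effect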). As to conditions: V-ATPase proton transport, at 10 µM, stronger effect = higher value.
In assay [13] the test system is anti-desmoglein-3 scFv antibody binding to human DSG3. The assay is described as follows: blockers of pathogenic pemphigus antibody–desmoglein-3 binding – biochemical, validation compound set, bead-based, flow cytometry, pilot screen (AID 588368;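 active means binding below the plate cutoff, the plate median minus 3 SD, with a reading above zero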;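 further: signal is the median channel fluorescence of bead-bound GFP antibody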). The following applies: Protein G beads, DSG3-Fc, scFv-GFP binding, at 10 µM, stronger effect = lower value.
The nature of assay [14]: Nile Red efflux blockade in pump-expressing yeast – validation compound set, multiplex, phenotypic, pilot screen (AID 588506;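 active means efflux inhibition above 0.42, the validation set average plus 4 SD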;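 further: Nile Red retained in cells so higher fluorescence means more efflux inhibition; 0 = negative control wells and 1 = enniatin B 25 µM full block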). The following applies: S. cerevisiae pump-expressing triplex, Nile Red efflux flow cytometry; at 10 µM; stronger effect = higher value; the pumps come from Candida albicans.
Assay [15] concerns the target ATP-binding cassette sub-family B member 6 (Homo sapiens) (UniProt Q9NP58). The assay is described as follows: blockers of ABCB6-driven porphyrin uptake – K562-ABCB6 cells, flow cytometry, validation set, pilot screen (AID 588550;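 active means inhibition above the screen-wide mean plus 3 SD, about 51%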;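 further: 0% = DMSO wells and 100% = benzethonium chloride 70 µM positive control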). The following applies: K562-ABCB6 porphyrin accumulation, 1 h, at 10 µM, stronger effect = higher value.
Assay [16] is described as follows: AML differentiation inducers, ER-HoxA9 marrow cells – cell-based, GFP/MAC1 double positive, flow cytometry, validation set, primary screen (AID 588685;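 active means differentiation response of at least 50%, scaled between solvent and reference control, from cells with both markers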;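 further: compound exposure lasts four days before antibody staining and flow analysis; 0% = DMSO wells and 100% = 5 µM fulvestrant positive control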). As to conditions: stronger effect = higher value, normalized: vehicle 0, fulvestrant 100.
[17] abbreviates: measured here: daughter cell gate.
Where [18] appears, read: measured here: mother cell gate.
[19] abbreviates: measured here: mother cell gate response.
The mark [20] stands for this setting: measured here: daughter cell gate response.

The other results are listed elsewhere or left out. Activity calls are given as the source filed them.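 How the source made its calls, unless noted: active means GFP response above 150% of the DMSO level; inconclusive means fewer than 70 events counted for a yeast strain; inactive means the rest.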

Chain of ATP-binding cassette sub-family B member 6 (Homo sapiens) (Q9NP58 whole entry, looked up): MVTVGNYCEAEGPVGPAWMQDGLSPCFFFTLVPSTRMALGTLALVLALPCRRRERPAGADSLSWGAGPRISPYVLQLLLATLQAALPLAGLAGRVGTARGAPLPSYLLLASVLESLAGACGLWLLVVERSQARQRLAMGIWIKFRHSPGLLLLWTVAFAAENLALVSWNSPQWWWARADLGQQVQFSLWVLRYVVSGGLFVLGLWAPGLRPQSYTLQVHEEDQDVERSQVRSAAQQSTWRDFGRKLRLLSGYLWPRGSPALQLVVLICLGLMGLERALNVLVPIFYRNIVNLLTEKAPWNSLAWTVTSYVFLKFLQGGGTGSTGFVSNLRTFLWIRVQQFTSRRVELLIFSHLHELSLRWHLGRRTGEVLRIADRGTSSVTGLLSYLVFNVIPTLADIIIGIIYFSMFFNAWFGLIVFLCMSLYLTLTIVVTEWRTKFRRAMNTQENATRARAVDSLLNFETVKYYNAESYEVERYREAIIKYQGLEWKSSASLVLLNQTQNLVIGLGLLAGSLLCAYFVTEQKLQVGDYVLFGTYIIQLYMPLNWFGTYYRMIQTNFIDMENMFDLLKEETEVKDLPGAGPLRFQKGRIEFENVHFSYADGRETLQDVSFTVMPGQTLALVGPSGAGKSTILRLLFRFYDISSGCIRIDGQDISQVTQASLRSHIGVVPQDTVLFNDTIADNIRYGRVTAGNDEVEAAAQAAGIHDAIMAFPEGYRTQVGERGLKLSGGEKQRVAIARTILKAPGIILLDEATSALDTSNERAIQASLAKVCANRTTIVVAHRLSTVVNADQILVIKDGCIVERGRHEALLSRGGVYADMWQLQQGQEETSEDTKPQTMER
Chain of Integrin beta-1 (Homo sapiens) + Integrin alpha-4 (Homo sapiens) (P05556 whole entry, looked up): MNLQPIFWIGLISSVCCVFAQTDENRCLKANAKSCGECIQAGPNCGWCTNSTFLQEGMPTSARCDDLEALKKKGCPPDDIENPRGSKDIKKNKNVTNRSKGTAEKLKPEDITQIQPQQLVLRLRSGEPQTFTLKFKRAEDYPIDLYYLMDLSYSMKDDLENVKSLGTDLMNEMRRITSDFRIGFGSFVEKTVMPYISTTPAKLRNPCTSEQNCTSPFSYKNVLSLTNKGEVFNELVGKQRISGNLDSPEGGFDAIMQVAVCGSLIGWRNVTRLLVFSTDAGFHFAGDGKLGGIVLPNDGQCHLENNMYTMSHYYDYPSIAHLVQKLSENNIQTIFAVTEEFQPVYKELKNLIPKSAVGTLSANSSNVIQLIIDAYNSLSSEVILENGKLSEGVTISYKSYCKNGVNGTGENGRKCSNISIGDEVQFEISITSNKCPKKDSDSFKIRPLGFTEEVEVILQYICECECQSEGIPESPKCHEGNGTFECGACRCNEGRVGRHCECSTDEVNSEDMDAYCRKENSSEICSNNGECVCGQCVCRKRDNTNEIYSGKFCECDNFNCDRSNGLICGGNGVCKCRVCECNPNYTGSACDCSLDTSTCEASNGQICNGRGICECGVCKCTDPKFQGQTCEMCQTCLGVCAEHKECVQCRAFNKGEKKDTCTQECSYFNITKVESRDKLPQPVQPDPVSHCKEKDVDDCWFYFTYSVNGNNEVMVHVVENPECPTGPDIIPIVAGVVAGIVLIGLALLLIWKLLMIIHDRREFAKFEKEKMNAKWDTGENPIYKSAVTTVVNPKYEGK
Chain of Integrin beta-1 (Homo sapiens) + Integrin alpha-4 (Homo sapiens) (P13612 whole entry, looked up): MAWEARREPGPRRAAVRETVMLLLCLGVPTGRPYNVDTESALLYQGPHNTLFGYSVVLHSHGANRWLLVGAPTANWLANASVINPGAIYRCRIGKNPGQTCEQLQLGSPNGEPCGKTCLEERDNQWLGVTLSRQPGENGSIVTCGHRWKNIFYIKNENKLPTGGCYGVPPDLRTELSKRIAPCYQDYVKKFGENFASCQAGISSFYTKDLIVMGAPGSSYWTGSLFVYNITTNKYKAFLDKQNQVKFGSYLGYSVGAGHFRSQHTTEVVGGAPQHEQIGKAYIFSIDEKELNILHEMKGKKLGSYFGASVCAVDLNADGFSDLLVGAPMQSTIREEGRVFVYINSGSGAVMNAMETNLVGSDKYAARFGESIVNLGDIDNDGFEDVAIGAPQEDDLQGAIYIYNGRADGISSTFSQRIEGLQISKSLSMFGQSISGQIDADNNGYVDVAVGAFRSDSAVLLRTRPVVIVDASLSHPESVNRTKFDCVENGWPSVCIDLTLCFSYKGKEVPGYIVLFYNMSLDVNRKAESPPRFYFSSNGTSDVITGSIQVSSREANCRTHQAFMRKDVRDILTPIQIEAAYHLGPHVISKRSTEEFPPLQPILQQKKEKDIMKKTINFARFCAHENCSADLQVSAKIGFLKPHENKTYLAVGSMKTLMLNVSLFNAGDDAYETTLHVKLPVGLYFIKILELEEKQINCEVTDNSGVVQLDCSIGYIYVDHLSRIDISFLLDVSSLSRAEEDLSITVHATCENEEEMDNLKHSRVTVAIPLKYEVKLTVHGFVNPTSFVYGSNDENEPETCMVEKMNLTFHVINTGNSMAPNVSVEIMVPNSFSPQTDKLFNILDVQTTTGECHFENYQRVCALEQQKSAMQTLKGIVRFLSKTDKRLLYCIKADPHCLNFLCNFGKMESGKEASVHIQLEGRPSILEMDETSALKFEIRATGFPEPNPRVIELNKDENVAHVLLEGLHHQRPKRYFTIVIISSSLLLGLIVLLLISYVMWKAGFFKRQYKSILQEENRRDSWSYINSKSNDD
Chain of AP-2 complex subunit beta (Homo sapiens) (P63010 whole entry, looked up, the tested form may be a part, one chain of several): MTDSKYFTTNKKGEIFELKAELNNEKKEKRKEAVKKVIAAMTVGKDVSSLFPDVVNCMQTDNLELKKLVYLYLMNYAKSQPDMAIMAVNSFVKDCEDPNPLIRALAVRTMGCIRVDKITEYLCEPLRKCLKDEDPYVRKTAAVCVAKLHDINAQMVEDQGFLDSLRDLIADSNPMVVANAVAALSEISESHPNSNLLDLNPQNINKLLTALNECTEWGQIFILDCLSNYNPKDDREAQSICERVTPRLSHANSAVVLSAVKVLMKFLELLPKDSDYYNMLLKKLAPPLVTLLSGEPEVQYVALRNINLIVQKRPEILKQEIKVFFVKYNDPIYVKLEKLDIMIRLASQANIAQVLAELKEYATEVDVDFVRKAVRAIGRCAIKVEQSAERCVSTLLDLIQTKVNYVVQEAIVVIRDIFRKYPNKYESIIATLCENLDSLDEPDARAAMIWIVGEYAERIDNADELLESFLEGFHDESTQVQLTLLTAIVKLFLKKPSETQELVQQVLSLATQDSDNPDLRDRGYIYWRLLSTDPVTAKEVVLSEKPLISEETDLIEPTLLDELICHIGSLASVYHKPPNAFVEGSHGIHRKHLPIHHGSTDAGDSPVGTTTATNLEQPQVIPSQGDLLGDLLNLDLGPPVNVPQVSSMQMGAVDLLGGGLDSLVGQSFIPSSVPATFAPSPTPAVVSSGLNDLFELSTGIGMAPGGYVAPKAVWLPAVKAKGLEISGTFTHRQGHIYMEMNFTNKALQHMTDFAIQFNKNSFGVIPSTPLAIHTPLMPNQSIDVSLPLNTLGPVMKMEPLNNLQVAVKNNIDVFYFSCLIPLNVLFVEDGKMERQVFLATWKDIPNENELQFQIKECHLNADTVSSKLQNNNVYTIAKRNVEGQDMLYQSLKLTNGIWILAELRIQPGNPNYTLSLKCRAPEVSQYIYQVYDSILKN
Chain of Beta-adrenergic receptor kinase 1 (Homo sapiens) (P25098 whole entry, looked up): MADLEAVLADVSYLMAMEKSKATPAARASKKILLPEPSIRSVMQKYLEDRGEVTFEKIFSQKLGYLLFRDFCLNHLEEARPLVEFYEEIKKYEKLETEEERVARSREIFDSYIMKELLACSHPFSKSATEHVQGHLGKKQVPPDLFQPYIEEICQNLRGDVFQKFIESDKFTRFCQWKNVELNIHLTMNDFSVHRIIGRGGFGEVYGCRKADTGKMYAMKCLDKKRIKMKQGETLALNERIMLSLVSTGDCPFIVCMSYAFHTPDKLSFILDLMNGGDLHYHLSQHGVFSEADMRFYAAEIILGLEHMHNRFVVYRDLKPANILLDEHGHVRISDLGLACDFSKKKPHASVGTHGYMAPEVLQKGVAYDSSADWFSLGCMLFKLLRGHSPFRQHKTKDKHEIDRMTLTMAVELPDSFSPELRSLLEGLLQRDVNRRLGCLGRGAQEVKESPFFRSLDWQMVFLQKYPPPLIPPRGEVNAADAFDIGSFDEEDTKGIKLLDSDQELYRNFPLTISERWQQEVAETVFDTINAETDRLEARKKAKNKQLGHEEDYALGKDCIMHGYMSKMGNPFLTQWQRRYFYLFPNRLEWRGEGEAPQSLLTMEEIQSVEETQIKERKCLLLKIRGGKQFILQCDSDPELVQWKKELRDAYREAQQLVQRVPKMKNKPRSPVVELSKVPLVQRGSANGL

For `CCCc1[nH]nc2c1C(c1ccccc1OC)C(C#N)=C(N)O2` (configuration not stated), the GFP response vs DMSO is 98% (inactive) in assay [1], 94.4% in [1] (setting [17]), 94.3% in assay [1] (setting [18]) and 120% (inactive) in [3]. Also, the GFP response relative to DMSO in assay [2] is 116% (inactive); in [2] (setting [19]) it was 100%. The GFP response, % of DMSO in assay [4] is 102% (inactive); in assay [5] it was 115% (inactive); in assay [5] (setting [17]), 121%; in assay [5] (setting [18]) it was 112%.

In the case of `Cc1cccc(C)c1NC(=O)C(Cl)C(=O)c1ccccc1` (configuration not stated), the GFP response vs DMSO in [1] is 89.9% (inactive); in assay [1] (setting [17]) it was 87.6%; in [1] (setting [18]) it was 82.5%; in [3], 100% (inactive). Further, the results for the GFP response relative to DMSO in assay [2], in assay [2] (setting [20]) and in assay [2] (setting [19]) were 241% (active), 168% and 252%, respectively. Besides, the GFP response, % of DMSO in assay [4] was 101% (inactive); in assay [5] it was 99.7% (inactive); in [5] (setting [17]) it was 95.4%; in [5] (setting [18]) it was 87.8%. The fluorescence change (kMESF span) in [6] was 0 (inactive).

As usually defined, the inhibition is the change of the read-out against control, counted positive when it falls. Take `CCCCC(=O)O[C@]1(C(=O)CO)CC[C@H]2[C@@H]3CCC4=CC(=O)CC[C@]4(C)[C@H]3[C@@H](O)C[C@@]21C`: the GFP response vs DMSO in [1] is 96.8% (inactive); in assay [1] (setting [17]) it was 96.4%; in assay [1] (setting [18]), 99%; in assay [3], 105% (inactive). In addition, the results for the GFP response relative to DMSO in assay [2], in [2] (setting [20]) and in [2] (setting [19]) were 101% (inactive), 101% and 99.3%, respectively. Also, the GFP response, % of DMSO is 99.3% (inactive) in assay [4], 101% (inactive) in [5], 101% in assay [5] (setting [17]) and 101% in assay [5] (setting [18]). Further, in [7], the double positive events is 62.4%. In addition, in [7], the vesicle binding response was 271% (inactive). The figures for the inhibition in [8], in assay [11] and in assay [15] were 4.42% (inactive), -7.47% (inactive) and 9% (inactive), respectively. Moreover, in assay [9], the superoxide response (% of plate) is 83.1% (inactive). In addition, the aptamer binding inhibition in assay [10] is 2% (inactive). The response in assay [12] was -1.11% (inactive). Moreover, the binding (% of control) in assay [13] is 101% (inactive). In assay [14], the efflux inhibition (fraction of control) is 0.1 (inactive). The differentiation response in assay [16] was -6.66% (inactive).

With `Cc1[nH][nH]c(=O)c1C(c1ccc(-c2ccc(Cl)cc2)o1)c1c(C)[nH][nH]c1=O`, the GFP response vs DMSO is 101% (inactive) in assay [1], 102% in assay [1] (setting [17]), 99.8% in [1] (setting [18]) and 114% (inactive) in assay [3]. The GFP response relative to DMSO in [2] is 188% (active); in assay [2] (setting [20]) it was 179%; in assay [2] (setting [19]), 179%. Also, the GFP response, % of DMSO in assay [4] was 103% (inactive); in [5] it was 101% (inactive); in assay [5] (setting [17]), 102%; in [5] (setting [18]) it was 95.6%. Also, in assay [6], the fluorescence change (kMESF span) is 0.2 (inactive).

With `CCOC(=O)Cc1csc(NC(=O)CCCCCN2C(=O)c3cccc4cccc(c34)C2=O)n1`, the GFP response vs DMSO is 98.7% (inactive) in assay [1], 99.3% in assay [1] (setting [17]), 99.3% in assay [1] (setting [18]) and 102% (inactive) in assay [3]. Also, the figures for the GFP response relative to DMSO in assay [2], in assay [2] (setting [20]) and in assay [2] (setting [19]) were 88.4% (inactive), 87.8% and 89.7%, respectively. The GFP response, % of DMSO in [4] was 98.2% (inactive); in assay [5], 102% (inactive); in [5] (setting [17]), 98.3%; in [5] (setting [18]), 101%.

Take `Cc1ccc(CS(=O)(=O)c2ncc(Cl)c(C(=O)Nc3nnc(C(C)C)s3)n2)cc1`: the GFP response vs DMSO was 96.2% (inactive) in [1], 96.1% in assay [1] (setting [17]), 94% in [1] (setting [18]) and 103% (inactive) in assay [3]. For the same compound, the GFP response relative to DMSO is 108% (inactive) in assay [2] and 99.5% in [2] (setting [19]). The GFP response, % of DMSO in [4] is 100% (inactive); in assay [5], 101% (inactive); in assay [5] (setting [17]), 94%; in assay [5] (setting [18]), 100%.

These data come from PubChem BioAssay.
